Compound activity as filed in PubChem.
The list is not random: actives were taken first. Their share in the collection is about 3.5%.
FBW7 activator = activators of human E3 ligase FBW7; Q969H0; AlphaScreen FBW7–phospho-cyclin E peptide binding, activator screen; normalized activity (activation), % at 26.1 µM; 650,000 tested, 0.13% active; AID 1259310; in the data active means normalized activity above about 1.9%;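 further: purified mutant Fbw7 with reduced substrate affinity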
TEAD-YAP block = TEAD-YAP interaction inhibition | HEK-TIYL cells, TEAD-Gal4/YAP UAS-luciferase luminescence | inhibition, % at 9.12 µM | 640,000 tested, 1.4% active; in the data active means inhibition above about 32%
MITF primary = human MITF inhibition, primary screen; O75030; AlphaScreen MITF homodimerization, bead proximity signal; inhibition, % at 2.6 µM; 650,000 tested, 0.91% active; AID 1259374; in the data active means inhibition above about 50%
Target sequence (O75030 whole entry, looked up): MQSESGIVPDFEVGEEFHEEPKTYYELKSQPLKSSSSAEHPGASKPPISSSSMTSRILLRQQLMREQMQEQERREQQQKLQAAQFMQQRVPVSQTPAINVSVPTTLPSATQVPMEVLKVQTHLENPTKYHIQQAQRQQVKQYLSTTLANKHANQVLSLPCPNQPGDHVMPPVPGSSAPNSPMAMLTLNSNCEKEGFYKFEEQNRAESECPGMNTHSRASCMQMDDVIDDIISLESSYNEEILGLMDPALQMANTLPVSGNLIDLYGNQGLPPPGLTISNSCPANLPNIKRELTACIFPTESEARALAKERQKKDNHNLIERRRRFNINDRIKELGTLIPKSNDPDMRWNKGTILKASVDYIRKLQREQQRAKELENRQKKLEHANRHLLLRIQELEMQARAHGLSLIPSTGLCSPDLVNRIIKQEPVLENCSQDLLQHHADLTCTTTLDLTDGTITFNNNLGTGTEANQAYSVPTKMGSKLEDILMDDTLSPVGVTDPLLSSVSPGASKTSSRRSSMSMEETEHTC
GPR151 ag = activators of human GPR151 | Q8TDV0 | PathHunter beta-arrestin GPR151 cells, luminescence | activation, % at 11.2 µM | 650,000 tested, 1% active | AID 1508602; in the data active means activation above about 4.9%
GPR151 conf act = confirmation of human GPR151 activators | 6,700 tested, under 10 active | shares compounds with GPR151 ag | GPR151 PathHunter beta-arrestin cells, luminescence, 90 min; % of EA-reagent control over plate median | activation, % at 11.2 µM;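 active means mean percent activation across replicates above the confirmation screen cutoff of 4.91%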
GPR119 ag = GPR119 activation, counter-screen for GPR151 activators | activation, % at 11.2 µM | 6,700 tested, 0.3% active | AID 1508611 | GPR119 PathHunter beta-arrestin cells, luminescence, 90 min; 0 = compound-well median, 100 = enzyme-acceptor control | shares compounds with GPR151 ag;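 active means mean percent activation in the counterscreen above 29.09%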;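 further: counterscreen on off-target GPR119 to flag nonselective hits from the GPR151 activator screen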
Hits are given with their value; . = inactive; / = no result shown; ! = repeats disagree.

SMILES | FBW7 activator | TEAD-YAP block | MITF primary | GPR151 ag | GPR151 conf act | GPR119 ag
CCC(C)NC(=O)CCS(=O)(=O)c1ccc2c(c1)CCN2C(C)=O (centres undefined) | . | . | . | . | / | /
O=C(CCc1nc2sc3c(c2c(=O)[nH]1)CCCC3)NCc1ccccn1 | . | . | . | . | / | /
CCOC(=O)C1=C(C)N=c2s/c(=C\c3ccc(C)cc3)c(=O)n2C1c1ccccc1OC (centres undefined) | . | . | . | 8.6 | . | .
COc1cc2nc(CN3CCCCC3)[nH]c(=O)c2cc1OC | . | . | . | . | / | /
O=[N+]([O-])c1ccccc1-c1cnn(-c2ccc(F)cc2F)c1 | . | . | . | 5.9 | . | .
CC(C)NC(=O)CN1C(=O)COc2ccc(C(C)(C)C)cc21 | . | . | . | 5.8 | . | .
O=[N+]([O-])c1ccccc1NCCNCCO | . | . | . | 7.9 | . | .
CC(=O)c1c(C)[nH]c(C(=O)OCC(=O)Nc2ccc(Br)cc2F)c1C | . | . | . | 5.0 | . | .
Cn1ccc(C(=O)NCC2Cc3cc(-c4cnc5ccccc5c4)cc(F)c3O2)n1 (centres undefined) | . | . | . | . | / | /
CCCCNC(=O)c1cnn2c(C)c(Cc3ccccc3F)c(C)nc12 | . | . | . | . | / | /
Cc1ccc(C(=O)N/C(=C/c2ccco2)C(=O)Nc2ccc(C)cc2C)cc1 | . | . | . | 5.1 | . | .
CNS(=O)(=O)c1ccccc1Nc1cc(NC(=O)Cc2ccc(OC)cc2)ncc1C(F)(F)F | . | 93 | . | 11 | . | .
CCOC(=O)C1=C(C)N=C2SCC(=O)N2C1c1cccc2ccccc12 (centres undefined) | . | . | . | 7.6 | . | .
O=C(NCc1ccccc1)C(=O)NCc1cccnc1 | . | . | . | . | / | /
CCOc1ccc2cc(S(=O)(=O)NCc3ccccc3)ccc2c1 | . | . | . | 5.2 | . | .
COc1ccc(/C=N/N(C)C2=NCCN2)c(OC)c1OC | . | . | . | 6.9 | . | .
CC(C)c1ccc(N(C)S(=O)(=O)c2ccc3[nH]cc(C(=O)NCCN4CCOCC4)c(=O)c3c2)cc1 | . | . | . | 5.1 | . | .
COc1ccc(/C=C(\NC(=O)c2ccccc2)C(=O)NN)c(OC)c1 | . | . | . | . | / | /
O=Cc1ccc(-c2nccnc2NS(=O)(=O)c2cccc(Cl)c2)cc1 | . | . | . | 5.0 | . | .
CN(C)CC(C)(C)CNCC(=O)Nc1cc(C(F)(F)F)cc(C(F)(F)F)c1 | . | . | . | 6.0 | . | .
Cc1sc2nc(C3CC3)nc(SCC(N)=O)c2c1C | . | . | . | 6.8 | . | .
NC(=S)N/N=C/c1cccc(/C=N/NC(N)=S)c1 | . | . | . | . | / | /
COc1ccc2nc(NC(=O)c3ccc(Cl)cc3Cl)sc2c1 | . | . | . | . | / | /
C=CCNC(=O)c1cc(I)ccc1NC(=O)c1cccnc1 | . | . | . | 5.7 | . | .
O=C(CN1CCN(S(=O)(=O)c2ccc3c(c2)OCCO3)CC1)c1cccs1 | . | . | . | 9.7 | . | .
SMILES | FBW7 activator | TEAD-YAP block | MITF primary | GPR151 ag | GPR151 conf act | GPR119 ag
NC(=O)CSc1nnc(Cc2ccccc2)n1-c1ccc(F)cc1 | . | . | . | 6.0 | . | .
Cc1ccc(S(=O)(=O)N[C@H](C(=O)OCC(=O)Nc2cccnc2Cl)C(C)C)cc1 | . | . | . | . | / | /
Cn1nccc1Nc1cc(C(=O)NC2CCN(Cc3ccccc3)CC2)ccn1 | . | . | . | . | / | /
CCCCOc1ccc(C(C)(CC(=O)O)C(=O)O)cc1 (centres undefined) | . | . | . | . | / | /
COc1cc2nc(Nc3nc4ccccc4n3C)nc(Nc3cc(OC)c(OC)c(OC)c3)c2cc1OC | . | . | . | . | / | /
CCCC(=O)N(c1ccc2oc(C)c(C(=O)OC)c2c1)S(=O)(=O)c1ccc2ccccc2c1 | . | . | . | 5.2 | . | .
O=C(O)c1cccc(-c2cnc(NCCCc3ccccc3)c3nccn23)c1 | . | . | . | . | / | /
COc1cc2c(cc1OC)C(COc1ccc(F)cc1)N(C(=O)C1CC1)CC2 (centres undefined) | . | . | . | . | / | /
COC(=O)COc1cccc(/C=C2\Oc3cc(OC)ccc3C2=O)c1 | . | . | . | . | / | /
Cn1c(-c2cccc([N+](=O)[O-])c2)n[nH]c1=S | . | . | . | . | / | /
OC(c1ccccc1)c1ccccn1 (centres undefined) | . | . | . | . | / | /
O=C1NN(c2ccc(F)cc2)C(=O)/C1=C\c1cccc(Cl)c1Cl | . | . | . | 5.4 | . | .
C=CCNC(=O)c1cc(I)ccc1NC(=O)c1ccc(F)cc1 | . | . | . | 10.9 | . | .
N=C1C(c2nc3ccccc3[nH]2)=C(O)CN1CCc1ccccc1 | . | . | . | 5.3 | . | .
CCOC(=O)CC(C(C)C)N(Cc1ccc(Cl)c([N+](=O)[O-])c1)S(=O)(=O)c1ccc(Cl)cc1 (centres undefined) | . | . | . | 9.1 | . | .
Cn1c(=O)c2[nH]c(CN3CCN(c4cccc(Cl)c4)CC3)nc2n(C)c1=O | . | . | . | . | / | /
CC(=O)Nc1ccc(CN2CCN(c3ccccn3)CC2)cc1 | . | . | . | . | / | /
COc1ccc(C(=O)Cn2c(N3CCOCC3)nc3c2c(=O)n(C)c(=O)n3C)cc1 | . | . | . | . | / | /
Cc1cccc(NC(=O)Nc2cnn(-c3cccc(C(=O)Nc4ccnc(C)c4)c3)c2)c1 | . | . | . | 6.6 | . | .
CCn1nnnc1SCC(=O)N1CCN(C(=O)c2ccco2)CC1 | . | . | . | 5.0 | . | .
COC(=O)c1ccccc1S(=O)(=O)C1CCN(C(=O)Nc2ccc(F)cc2F)CC1 | . | . | . | 5.0 | . | .
O=C(c1ccc2cc[nH]c2c1)N1CCN(C(=O)C(c2ccccc2)c2ccccc2)CC1 | . | . | . | 5.6 | . | .
CC1=NN(c2ccc(C)cc2)C(=O)CC1 | . | . | . | . | / | /
COc1ccc(NC(=O)COc2cccc(C)c2)c([N+](=O)[O-])c1 | . | . | . | 6.9 | . | .
C/C(=N\Nc1ccc(C(F)(F)F)cc1[N+](=O)[O-])C1CC1 | . | . | . | . | / | /
SMILES | FBW7 activator | TEAD-YAP block | MITF primary | GPR151 ag | GPR151 conf act | GPR119 ag
CNC(=O)c1ccsc1NC(=O)Cc1ccccc1Cl | . | . | . | . | / | /
CCCNS(=O)(=O)c1ccc(F)c(C(=O)Nc2c(C)cccc2C)c1 | . | . | . | . | / | /
COc1ccc(/C=N\NC(=O)c2ccc([N+](=O)[O-])cc2)cc1Cl | . | . | . | 6.5 | . | .
COc1ccc(S(=O)(=O)N(C)Cc2ccccc2)cc1C | . | . | . | 11 | . | .
Cc1ccc(NC2=C([N+](=O)[O-])CS(=O)(=O)C2)cc1 | . | . | . | 6.5 | . | .
O=C(CCC1CCN(C(=O)C2=CCCCC2)CC1)Nc1ccccc1 | . | . | . | 5.3 | . | .
